Most compounds without a hit are left out; they make up all but 10% or so of the library.
HCT116 bCat-KO = beta-catenin-lacking colon tumor cell growth suppression | HCT116 beta-catenin knockout viability, CellTiter-Glo, 60 h; stronger effect = lower value | viability, % at 10 µM | 1.5% of 140,000 active | AID 818;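 active means viability at or under a set limit, the compound median less 4 SD, cut at about 6% in these data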;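 further: 0% = Hyamine 1622 control at 20 µM and 100% = untreated cell control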
PTEN del growth = suppresses growth of cells with PTEN deletion | HCT116 PTEN-null viability, CellTiter-Glo, 60 h; stronger effect = lower value | viability, % at 10 µM | 1.2% of 140,000 active | AID 827;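 active means viability at or below a set limit, 4 SD under the median of all tested compounds, cut at about 3.7% in these data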;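 further: PTEN knockout HCT116 line with beta catenin targeted HCT116 as companion control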
Lmaj promast = Leishmania major promastigote growth inhibition; Leishmania major promastigotes, resazurin fluorescence viability; inhibition, % at 10 µM; 9% of 200,000 active; in the data active means inhibition above about 50%;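 further: promastigotes grown with compound for 44 hours at 28 °C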
Insulin prom inh = TRM-6 insulin promoter activity inhibition. 0.9% of 130,000 active. inhibition, % at 2 µM. TRM-6 cells (human fetal islet line), insulin promoter-eGFP reporter, imaging; reporter expression induced with tamoxifen;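 active means inhibition above the mean plus 3 SD, with well images judged a real hit on visual review, cut at about 60% in these data, passing the limit was not always enough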
p97 inhibitor = human p97 ATPase inhibition. recombinant p97 ATPase, Kinase-Glo ATP luminescence, 3 h. inhibition, % at 8 µM. 0.42% of 220,000 active; in the data active means inhibition above about 15%;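 further: 0% = DMSO vehicle and 100% = wells lacking enzyme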
Target sequence (P55072 whole entry, looked up): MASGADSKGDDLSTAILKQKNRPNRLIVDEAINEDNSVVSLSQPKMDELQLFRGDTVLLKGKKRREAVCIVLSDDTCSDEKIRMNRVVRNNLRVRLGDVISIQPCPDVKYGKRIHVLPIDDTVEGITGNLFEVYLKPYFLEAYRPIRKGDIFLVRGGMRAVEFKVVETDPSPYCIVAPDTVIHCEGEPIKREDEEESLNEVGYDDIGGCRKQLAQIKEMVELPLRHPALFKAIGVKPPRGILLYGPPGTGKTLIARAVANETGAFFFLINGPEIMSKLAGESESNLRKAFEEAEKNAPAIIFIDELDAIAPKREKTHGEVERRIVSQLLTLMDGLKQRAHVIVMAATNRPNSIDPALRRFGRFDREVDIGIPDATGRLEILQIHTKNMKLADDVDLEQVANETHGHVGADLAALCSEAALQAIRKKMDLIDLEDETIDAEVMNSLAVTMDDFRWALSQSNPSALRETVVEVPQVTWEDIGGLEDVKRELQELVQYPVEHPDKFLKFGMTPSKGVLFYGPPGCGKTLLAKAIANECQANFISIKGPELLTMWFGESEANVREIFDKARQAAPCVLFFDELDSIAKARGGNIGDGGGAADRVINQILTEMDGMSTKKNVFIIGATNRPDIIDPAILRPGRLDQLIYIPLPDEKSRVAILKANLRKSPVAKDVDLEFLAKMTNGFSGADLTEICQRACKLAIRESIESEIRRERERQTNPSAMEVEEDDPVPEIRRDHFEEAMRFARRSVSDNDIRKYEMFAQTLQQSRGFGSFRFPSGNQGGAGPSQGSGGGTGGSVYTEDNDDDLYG
ROMK primary = modulators of human ROMK potassium channel. P48048. Tet-inducible ROMK, thallium flux fluorescence; actives lie on both sides. B-score at 10 µM. 2% of 130,000 active. AID 1918;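 active means signal ratio slope over the read window, or its plate-corrected B-score, at least 3 SD from the plate mean, either direction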;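 further: B-score of the F/F0 ratio slope over 7 to 12 s after thallium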
* = called active by the depositor; nt = not tested or not shown.

SMILES	HCT116 bCat-KO	PTEN del growth	Lmaj promast	Insulin prom inh	p97 inhibitor	ROMK primary
O=C(N/N=C/c1ccc(Br)s1)c1cccc([N+](=O)[O-])c1	41	41	19	2	8	-0.7
Cc1nnc(SCC(=O)Nc2cc(C(C)(C)C)nn2-c2ccccc2)s1	95	96	49	14	3	nt
Cc1ccc(S(=O)(=O)Nc2cc(C(=O)NCCN3CCCC3)ccc2N2CCCCC2)cc1	65	61	99*	31	-10	-1.6
C=CCn1c(=O)/c(=C2/SC(C)=C(C)N2CC)s/c1=C1/C(=O)N(CC)C(=S)N1c1ccccc1	102	96	3	0	0	nt
OC1(CNCc2cn[nH]c2-c2cc3ccccc3o2)CCCCC1	nt	nt	13	-44	-2	0.37
CCS(=O)(=O)N1Cc2ccccc2CC1C(=O)Nc1nnc(SCc2c(Cl)cccc2Cl)s1 (stereo unspecified)	92	94	81*	24	-2	-0.036
Cn1c(=O)c(C(=O)COC(=O)c2cc(-c3ccccc3)nc3ccccc23)c(N)n(Cc2ccccc2)c1=O	75	75	100*	-48	6	0.067
COc1ccccc1NC(=O)C(=O)NNC(=O)c1ccco1	75	68	-6	-46	9	1.8
COc1cc(C2CC(=O)C3=C(C2)Nc2ncnn2C3c2cccs2)cc(OC)c1OC (stereo unspecified)	nt	nt	nt	nt	-2	-0.13
O=C(/C=C/c1ccc(Cl)cc1Cl)Nc1ccncc1	48	60	95*	20	1	-0.83
COCCNC(=O)C(c1ccc(Cl)cc1)N(CCOC)C(=O)CCC(=O)Nc1nccs1 (stereo unspecified)	nt	nt	-1	nt	5	-1.1
CCN(CC)S(=O)(=O)c1cc(C(=O)Nc2cc(Cl)ccc2N2CCN(C)CC2)ccc1Cl	0.6*	0.5*	100*	24	0	0.38
c1ccc(CSCc2nc3ccccc3[nH]2)cc1	90	91	60*	76*	-4	-0.22
CC(C)CCNC(=O)c1ccc(Cl)c(NC(=O)c2ccccc2F)c1	nt	nt	-6	nt	-1	nt
Cc1ccc2[nH]c(=O)c(CN(CC3CCCO3)C(=O)c3ccncc3)cc2c1 (stereo unspecified)	97	110	70*	-357	-1	-0.2
N#CC(C#N)=C1NC2(CCCCC2)Cc2ccccc21	nt	nt	nt	nt	1	nt
C=CCNC(=O)c1sccc1Oc1ccc(F)cc1[N+](=O)[O-]	nt	nt	1	nt	4	-0.52
O=c1ccc(Oc2nc(N3CCOCC3)nc(N3CCOCC3)n2)n[nH]1	82	90	-3	-47	-10	nt
CCOc1ccccc1N(CC(=O)NCCSc1ccccc1)S(C)(=O)=O	nt	nt	-4	-22	1	1.4
CCc1ccc(CN(C)C(=O)CCc2nnc(CCc3cccc(OC)c3)o2)nc1	nt	nt	100*	10	-3	-0.035
CCCSc1cc(NCCOC(=O)CCC)c([N+](=O)[O-])c2nonc12	21	21	2	7	6	nt
CCOC(=O)C1(Cc2ccccc2)CCN(Cc2ccon2)CC1	nt	nt	21	-7	5	nt
Cc1ccc(CNC(=O)C(=O)NCC2OCCN2C(=O)c2ccc3c(c2)OCO3)cc1 (stereo unspecified)	nt	nt	2	nt	-1	-1.1
O=C(N/N=C/c1cc(Cl)ccc1O)C(=O)Nc1ccccc1OC(F)(F)C(F)F	14	9	99*	-34	2	nt
COc1cc(C=C(c2nc3ccccc3s2)c2nc3ccccc3s2)cc(OC)c1O	69	56	95*	-32	2	-0.13
SMILES	HCT116 bCat-KO	PTEN del growth	Lmaj promast	Insulin prom inh	p97 inhibitor	ROMK primary
Cc1ccccc1NS(=O)(=O)c1cc(C(=O)NCCSC2CCCCC2)ccc1C	67	48	100*	nt	1	nt
Cc1cc(/C=N\NC(=O)CC(=O)NC2CCCCC2)c(C)n1-c1ccc(Cl)c(Cl)c1	92	86	-5	-36	1	nt
CCn1c(CSc2nc3ccccc3s2)nnc1SCC(=O)NCC(=O)OC	91	95	-4	11	4	nt
COc1ccc2nc3oc(C(=O)NC4CCN(Cc5ccccc5)CC4)cc3cc2c1	40	40	100*	55	2	nt
CCOC(=O)c1sc(N=NC2=C(O)CC(C)(C)CC2=O)c(C(=O)OCC)c1C	nt	nt	-3	nt	3	-0.56
Cn1cnnc1Sc1ccc(C(=O)OCC(=O)Nc2cc(Cl)cc(Cl)c2)cc1[N+](=O)[O-]	97	96	-4	nt	-4	nt
COc1ccccc1NS(=O)(=O)c1cccc(C(=O)N/N=C(\C)c2ccc(-n3ccnc3)cc2)c1	61	58	100*	nt	3	2.1
CCCCC(=O)NCc1ccccc1Cl	nt	nt	4	0	9	0.18
CCn1cc(/C=N/NC(=O)COc2cccc3cccnc23)c2ccccc21	95	95	60*	17	5	-0.21
COc1cc(CC(=O)Nc2ccc3nc(C)sc3c2)cc(OC)c1OC	99	83	49	-18	7	nt
COc1ccc(C2=NOC(C(=O)NCc3ccccn3)C2)cc1 (stereo unspecified)	101	88	1	14	1	nt
COc1ccc(Cc2n[nH]c(=S)n2Cc2ccccc2)cc1Cl	nt	nt	97*	11	1	0.7
Nc1nc(SCC(=O)NC2CCCC2)[nH]c(=O)c1-c1ccccc1	107	100	-23	17	2	1.5
CCN(CC)CCN(C)Cc1ccc(Br)cc1	90	102	89*	nt	1	-0.94
COC(=O)c1cccc(Cn2nc(C)c([N+](=O)[O-])c2C)c1	nt	nt	1	0	0	-0.32
CC(=O)Nc1ccc(C(=O)OCC(=O)c2ccc(C)c([N+](=O)[O-])c2)cc1	82	107	58*	nt	-1	nt
N=c1ncn(Cc2ccccc2)c2nc(SCCOc3ccccc3)[nH]c12	87	94	3	nt	0	nt
S=C(Nc1cccc(Cl)c1)N(CCCN1CCCC1)Cc1cccn1Cc1ccc(Cl)cc1	nt	nt	100*	-60	-3	nt
O=[N+]([O-])c1cc(S(=O)(=O)C(F)(F)F)ccc1N1CCN(c2ccccc2)CC1	65	66	68*	11	-1	0.043
Cc1c(NS(=O)(=O)c2ccc(N3CCN(C)CC3)c([N+](=O)[O-])c2)c(=O)n(-c2ccccc2)n1C	nt	nt	-2	16	5	1.4
O=C(CSc1nc2ccccc2o1)N1c2ccccc2Sc2ccc(C(F)(F)F)cc21	66	62	80*	-3	-2	0.3
CCN(CCCNC(=O)c1[nH]c(C)c(C(C)=O)c1C)c1ccccc1	28	41	-1	-97	1	1.5
Cc1cc(C(=O)NC(C)C2CCCO2)no1 (stereo unspecified)	nt	nt	-1	nt	-2	-0.026
Cc1cc(=O)[nH]c2c1c(C)nn2C(C)(C)C	nt	nt	nt	nt	10	nt
Oc1ccccc1/C=N/Nc1cc(N2CCCC2)nc(N2CCCC2)n1	24	21	96*	nt	0	nt
COc1ccc(NC(=O)COc2ccc(/C=N/NC(=O)c3cccnc3)cc2OC)cc1	100	99	55*	26	4	nt
CNC(=O)CS(=O)CC(=O)Nc1cc(OCCOC)c(Cl)cc1Cl (stereo unspecified)	nt	nt	5	nt	6	nt
O=C(c1ccc2c(c1)OCO2)C1CCCN(Cc2cccn2-c2cccnc2)C1 (stereo unspecified)	nt	nt	94*	nt	-3	-0.7
CCn1ccc(C(=O)Nc2c(C)nn(Cc3c(F)c(F)c(F)c(F)c3F)c2C)n1	90	97	-6	-364	-4	0.15
CCN1CCN(C(=O)c2ccc(N3CC4CC(C3)c3cccc(=O)n3C4)c([N+](=O)[O-])c2)CC1 (stereo unspecified)	nt	nt	-8	-33	4	0.015

Screens: PubChem, several laboratories
